A selection: hits, their analogues and other compounds. The true share with any hit is near 2.1%.
NFkB SMM = binds human NF-kappa-B p105 on microarray; P19838; Small molecule microarray, anti-His fluorescence binding; hit rate 1.3% among 17,000; calls only; AID 624139;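 active = spot fluorescence over background significantly raised, with a chance value under 7% in all four replicate spots of the compound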;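 also: probe protein is his-tagged human p50 processed subunit at 1 µg/ml; raw spot fluorescence signals with no normalization applied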
Target sequence (P19838 1-433 limits assumed): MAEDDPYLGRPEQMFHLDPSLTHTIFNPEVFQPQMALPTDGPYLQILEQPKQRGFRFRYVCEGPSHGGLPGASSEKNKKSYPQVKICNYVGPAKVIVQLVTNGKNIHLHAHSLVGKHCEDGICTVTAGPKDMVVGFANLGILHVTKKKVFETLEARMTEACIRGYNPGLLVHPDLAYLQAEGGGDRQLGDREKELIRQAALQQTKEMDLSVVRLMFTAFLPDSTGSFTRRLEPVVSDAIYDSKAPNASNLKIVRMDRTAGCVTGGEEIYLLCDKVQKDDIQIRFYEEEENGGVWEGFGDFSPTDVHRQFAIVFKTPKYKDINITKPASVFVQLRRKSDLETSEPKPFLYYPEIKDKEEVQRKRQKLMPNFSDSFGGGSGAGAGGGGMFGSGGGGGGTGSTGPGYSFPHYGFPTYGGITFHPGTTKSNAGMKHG
c-Myc SMM = c-Myc (human) binding; P01106; small molecule microarray, His-c-Myc binding, anti-His fluorescence; hit rate 1.5% among 17,000; calls only; AID 624141;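 active = spot fluorescence over background with P-value below 7% in all four replicate spots, showing protein binding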;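 also: score is binary with 100 for all four spots passing and 0 otherwise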
p53 mut binder = mutant p53 (human) binding | AID 624136 | hit rate 0.4% among 17,000 | calls only | small molecule microarray binding, anti-GST fluorescence;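 active = compounds whose four printed spots each glow above background more than chance allows, each with a p-value under 7%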
STAT3 SMM = binds human STAT3 on microarray; calls only; P40763; AID 624138; Small molecule microarray, His-STAT3 binding, anti-His fluorescence; hit rate 0.2% among 17,000;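 active = compounds whose four printed spots each show fluorescence over background unusually high for their array block, chance value under 7%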
Active calls of the source: *.

`CC(C)NC(=O)Nc1cccc2c1O[C@H](CN(C)Cc1ccccc1)[C@H](C)CN([C@@H](C)CO)C2=O` gave NFkB SMM inactive, c-Myc SMM inactive, p53 mut binder inactive and STAT3 SMM inactive.
`Cc1cccc(NC(=O)CCC(=O)O)c1` gave NFkB SMM inactive, c-Myc SMM active, p53 mut binder inactive and STAT3 SMM inactive.
Screening CCOc1ccc(C)cc1S(=O)(=O)n1nnc2ccccc21 returned NFkB SMM active, c-Myc SMM active, p53 mut binder inactive and STAT3 SMM inactive.
For CC(C)NC(=O)Nc1ccc2c(c1)C(=O)N([C@@H](C)CO)C[C@H](C)[C@@H](CN(C)Cc1ccccc1)OCCCC[C@H](C)O2 the results were NFkB SMM active, c-Myc SMM active, p53 mut binder inactive and STAT3 SMM inactive.
Screening C[C@@H]1CN([C@H](C)CO)C(=O)c2cc(NC(=O)CCC(F)(F)F)ccc2O[C@@H](C)CCCCO[C@H]1CN(C)C(=O)CCC(F)(F)F returned NFkB SMM active, c-Myc SMM active, p53 mut binder inactive and STAT3 SMM inactive.
Cc1ccc(NC(=O)c2cccc(NC(=O)CCC(=O)O)c2)cc1C was read as NFkB SMM inactive, c-Myc SMM inactive, p53 mut binder inactive and STAT3 SMM inactive.
`CCOc1ccccc1C(=O)Oc1c(S(=O)(=O)c2ccc(C)cc2)c(C)nn1-c1ccccc1` gave NFkB SMM inactive, c-Myc SMM active, p53 mut binder inactive and STAT3 SMM inactive.
`CC1=C(CO)C(=O)OC([C@@H](C)[C@H]2CCC3C4CC=C5C[C@@H](O[C@@H]6O[C@H](CO)[C@@H](O)[C@H](O)[C@H]6O)C[C@H](O)[C@]5(C)C4CC[C@@]32C)C1` (some centres undefined) gave NFkB SMM inactive, c-Myc SMM inactive, p53 mut binder inactive and STAT3 SMM inactive.
Screening COc1ccc(CN(C)C[C@@H]2Oc3ccc(NC(=O)Nc4ccc(F)cc4)cc3C(=O)N([C@H](C)CO)C[C@@H]2C)cc1 returned NFkB SMM inactive, c-Myc SMM inactive, p53 mut binder inactive and STAT3 SMM inactive.
Screening Cc1nc2ccc(NC(=S)NCCCO)cc2nc1C returned NFkB SMM inactive, c-Myc SMM active, p53 mut binder inactive and STAT3 SMM inactive.
`C[C@@H]1CN([C@@H](C)CO)C(=O)Cc2cc(NC(=O)CCN3CCOCC3)ccc2O[C@H]1CN(C)C(=O)Nc1cccc2ccccc12` gave NFkB SMM inactive, c-Myc SMM inactive, p53 mut binder inactive and STAT3 SMM inactive.
`C=CCOC(=O)[C@H]1[C@@H]2C(=O)O[C@@H](c3ccccc3)[C@@H](c3ccccc3)N2[C@@H](c2ccc(OCCOC(=O)[C@@H]3C[C@@H]4C(=O)NCC(=O)N4[C@@H]3c3ccc(O)cc3)cc2)[C@]12C(=O)Nc1ccccc12` gave NFkB SMM active, c-Myc SMM inactive, p53 mut binder inactive and STAT3 SMM inactive.
`Cc1cc(C(=O)Nc2cccc3c2O[C@H](CN(C)C(=O)NC2CCCCC2)[C@H](C)CN([C@@H](C)CO)C3=O)n(C)n1` gave NFkB SMM inactive, c-Myc SMM inactive, p53 mut binder inactive and STAT3 SMM inactive.
For C[C@H]1CN([C@@H](C)CO)C(=O)Cc2cc(NC(=O)Nc3ccc(F)cc3)ccc2O[C@H]1CN(C)CC1CC1 the results were NFkB SMM inactive, c-Myc SMM inactive, p53 mut binder inactive and STAT3 SMM active.
`CC(C)NC(=O)N(C)C[C@H]1OCCCC[C@H](C)Oc2ccc(NC(=O)CCC(F)(F)F)cc2C(=O)N([C@H](C)CO)C[C@@H]1C` gave NFkB SMM active, c-Myc SMM active, p53 mut binder inactive and STAT3 SMM inactive.
O=C(O)CCN1C(=O)c2cccc3c([N+](=O)[O-])ccc(c23)C1=O was read as NFkB SMM inactive, c-Myc SMM active, p53 mut binder inactive and STAT3 SMM inactive.
Screening C[C@@H]1CCCCO[C@H](CN(C)C(=O)Nc2ccc(C(F)(F)F)cc2)[C@@H](C)CN([C@@H](C)CO)C(=O)c2cc(NC(=O)Cc3ccccc3)ccc2O1 returned NFkB SMM active, c-Myc SMM inactive, p53 mut binder active and STAT3 SMM inactive.
C[C@@H]1CN([C@H](C)CO)C(=O)c2cc(NC(=O)Nc3ccc4c(c3)OCO4)ccc2O[C@H]1CN(C)CC1CCCCC1 was read as NFkB SMM inactive, c-Myc SMM inactive, p53 mut binder inactive and STAT3 SMM inactive.
Screening Cc1noc(C)c1S(=O)(=O)Nc1ccc2c(c1)CC(=O)N([C@H](C)CO)C[C@@H](C)[C@@H](CN(C)Cc1ccc(-c3ccccc3)cc1)O2 returned NFkB SMM inactive, c-Myc SMM active, p53 mut binder inactive and STAT3 SMM active.
For CC(C)NC(=O)N(C)C[C@@H]1OCCCC[C@@H](C)Oc2ccc(NC(=O)Nc3ccc(C(F)(F)F)cc3)cc2C(=O)N([C@@H](C)CO)C[C@H]1C the results were NFkB SMM inactive, c-Myc SMM inactive, p53 mut binder inactive and STAT3 SMM inactive.
`C[C@@H]1CCCCO[C@H](CN(C)C(=O)Nc2ccc(C(F)(F)F)cc2)[C@@H](C)CN([C@H](C)CO)C(=O)c2cc(NS(C)(=O)=O)ccc2O1` gave NFkB SMM inactive, c-Myc SMM inactive, p53 mut binder inactive and STAT3 SMM inactive.

From PubChem BioAssay
